From PubChem BioAssay (EPA / NIEHS)
Results filed as inconclusive are left out. Activity calls are given as the source filed them. The calls were made as follows, unless noted: active = hit-call score of the fitted dose curve at least 0.9, where 1 is the maximum; inconclusive = response in the unintended direction; inactive = score below 0.9.

Assays:
[1] = ATG_TCF_b_cat_CIS: Attagene CIS-FACTORIAL HepG2 Assay for human T-Cell-Factor with beta-catenin (TCF/b-cat) (AID 2282965; active = hit-call score of the fitted dose curve at least 0.9, where 1 is the maximum; inactive = score below 0.9); details: HepG2 TCF/beta-catenin cis-reporter transcription, actives raise or lower the signal
Procedure, shortened: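 Measured: reporter mRNA in HepG2 transiently transfected with cis-promoter reporter units, 24 h after chemical addition. Fitting was bidirectional, DMSO as negative control.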

[2] = ATG_TAL_CIS: Attagene CIS-FACTORIAL HepG2 Assay for human TAL Basal Promoter (AID 2282966; active = hit-call score of the fitted dose curve at least 0.9, where 1 is the maximum; inactive = score below 0.9;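 also: background control endpoint measuring basal TAL promoter reporter mRNA not a specific factor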); details: HepG2 Attagene cis-factorial TAL promoter reporter; actives raise or lower the signal
Procedure, shortened: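 Basal-promoter background-control endpoint from a multiplexed HepG2 reporter panel. Cells were exposed 24 h, then reporter mRNA was read by RT-PCR/CE fluorescence and fitted in both directions relative to DMSO.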

[3] = ATG_VDRE_CIS: Attagene CIS-FACTORIAL HepG2 Assay for human Vitamin D Receptor Element (VDRE) (AID 2282968; active = hit-call score of the fitted dose curve at least 0.9, where 1 is the maximum; inactive = score below 0.9); details: HepG2 VDRE cis-reporter transcription, actives raise or lower the signal
Procedure, shortened: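 Measures endogenous factor activity through cis-element-driven reporter transcripts in transiently transfected HepG2. Cells are treated 24 h; reporter mRNA is quantified by RT-PCR and capillary electrophoresis; fitting is bidirectional.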

[4] = biological target: Estrogen receptor (Homo sapiens) (UniProt P03372); assay: ATG_ERa_TRANS: Attagene TRANS-FACTORIAL HepG2 Assay for human Estrogen Receptor alpha (ERa) (AID 2282970); details: HepG2 Attagene TRANS ERa GAL4 reporter, mRNA
Chain of Estrogen receptor (Homo sapiens) (P03372 whole entry, looked up, the tested form may be a part): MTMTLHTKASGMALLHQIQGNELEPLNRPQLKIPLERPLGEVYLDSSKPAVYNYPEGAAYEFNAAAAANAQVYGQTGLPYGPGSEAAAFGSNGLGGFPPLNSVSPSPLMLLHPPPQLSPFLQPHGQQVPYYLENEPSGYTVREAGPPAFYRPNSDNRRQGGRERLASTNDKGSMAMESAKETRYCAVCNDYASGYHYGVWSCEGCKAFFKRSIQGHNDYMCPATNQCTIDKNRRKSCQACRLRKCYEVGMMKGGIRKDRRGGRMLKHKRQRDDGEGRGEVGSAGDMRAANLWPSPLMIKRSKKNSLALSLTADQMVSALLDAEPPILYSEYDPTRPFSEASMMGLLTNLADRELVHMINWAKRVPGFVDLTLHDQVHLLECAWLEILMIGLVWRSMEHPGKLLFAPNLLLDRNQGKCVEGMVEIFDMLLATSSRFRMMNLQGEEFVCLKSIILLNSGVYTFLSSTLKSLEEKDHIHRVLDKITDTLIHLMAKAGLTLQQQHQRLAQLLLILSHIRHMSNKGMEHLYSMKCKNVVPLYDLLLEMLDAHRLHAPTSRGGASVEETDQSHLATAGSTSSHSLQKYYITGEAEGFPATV
Procedure, shortened: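 Gal4-fusion ERa transactivation, measured as reporter transcript level in transiently transfected HepG2 cells. Exposure 24 h; RT-PCR plus capillary electrophoresis with fluorescence detection.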

[5] = biological target: X-box-binding protein 1 (Homo sapiens) (UniProt P17861); assay: ATG_Xbp1_CIS: Attagene CIS-FACTORIAL HepG2 Assay for human X-box Binding Protein 1 (XBP1) (AID 2282972; active = hit-call score of the fitted dose curve at least 0.9, where 1 is the maximum; inactive = score below 0.9); details: HepG2 XBP1 cis-element reporter, Attagene multiplex; actives raise or lower the signal
Chain of X-box-binding protein 1 (Homo sapiens) (P17861 whole entry, looked up): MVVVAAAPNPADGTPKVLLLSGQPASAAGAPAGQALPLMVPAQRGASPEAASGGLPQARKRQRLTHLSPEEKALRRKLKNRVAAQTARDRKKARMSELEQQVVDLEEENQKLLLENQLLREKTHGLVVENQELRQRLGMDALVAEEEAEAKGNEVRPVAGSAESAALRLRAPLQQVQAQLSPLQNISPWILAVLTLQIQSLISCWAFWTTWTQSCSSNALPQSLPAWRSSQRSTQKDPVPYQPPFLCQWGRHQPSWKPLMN
Procedure, shortened: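 Multiplexed cis-reporter readout in transfected HepG2 liver cells. Exposure lasted 24 hours. Activity in either direction was fitted against DMSO as negative control and baseline.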

[6] = ATG_M_19_TRANS: Attagene TRANS-FACTORIAL HepG2 Assay for M19 Transcription Factor (Internal Marker) (AID 2282974); details: HepG2 Attagene TRANS-FACTORIAL M19 internal marker reporter
Procedure, shortened: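 Reporter mRNA induction was measured in transfected HepG2 cells 24 h after dosing. Endpoint fitted upward relative to DMSO and serves as a background control within the multiplexed TRANS panel.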

[7] = ATG_GAL4_TRANS: Attagene TRANS-FACTORIAL HepG2 Assay for GAL4 (Internal Marker) (AID 2282976); details: HepG2 Attagene TRANS GAL4 internal marker reporter
Procedure, shortened: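 Background-control readout: GAL4-UAS reporter transcript in transiently transfected HepG2 cells after 24 h compound exposure. Measured by RT-PCR, 6-FAM primer extension, HpaI digest and capillary electrophoresis; gain-of-signal fit versus DMSO.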

[8] = biological target: Glucocorticoid receptor (Homo sapiens) (UniProt P04150); assay: ATG_GR_TRANS: Attagene TRANS-FACTORIAL HepG2 Assay for human Glucocorticoid Receptor (GR) (AID 2282978); details: HepG2 Attagene TRANS GR reporter, mRNA transcription;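 also: activators score as hits since higher reporter transcript over DMSO is fitted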
Chain of Glucocorticoid receptor (Homo sapiens) (P04150 whole entry, looked up, the tested form may be a part): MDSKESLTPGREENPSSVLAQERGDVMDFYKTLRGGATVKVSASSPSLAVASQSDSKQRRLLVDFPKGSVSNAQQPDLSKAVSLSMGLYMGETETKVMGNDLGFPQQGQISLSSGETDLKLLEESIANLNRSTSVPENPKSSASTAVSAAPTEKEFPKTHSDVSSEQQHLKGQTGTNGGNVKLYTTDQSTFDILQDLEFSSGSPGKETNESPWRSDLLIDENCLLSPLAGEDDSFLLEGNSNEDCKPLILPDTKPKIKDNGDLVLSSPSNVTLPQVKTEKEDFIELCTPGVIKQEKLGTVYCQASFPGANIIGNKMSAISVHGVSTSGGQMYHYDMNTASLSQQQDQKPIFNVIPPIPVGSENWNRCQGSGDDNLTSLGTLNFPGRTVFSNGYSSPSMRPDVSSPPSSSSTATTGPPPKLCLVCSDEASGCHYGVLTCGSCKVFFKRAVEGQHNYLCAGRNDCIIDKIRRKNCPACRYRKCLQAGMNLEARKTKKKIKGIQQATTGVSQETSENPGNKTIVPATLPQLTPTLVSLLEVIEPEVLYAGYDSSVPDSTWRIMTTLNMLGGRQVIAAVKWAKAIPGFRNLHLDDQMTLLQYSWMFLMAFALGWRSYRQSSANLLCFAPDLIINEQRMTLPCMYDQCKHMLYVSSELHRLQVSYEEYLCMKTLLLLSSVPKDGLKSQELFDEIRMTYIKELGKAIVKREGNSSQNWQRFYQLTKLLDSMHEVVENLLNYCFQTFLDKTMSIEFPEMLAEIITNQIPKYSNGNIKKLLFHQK
Procedure, shortened: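 Reporter transcript levels, detected by fluorescence after RT-PCR and capillary electrophoresis, served as the endpoint. HepG2 cells bearing transfected GAL4-UAS reporters responsive to NR-GAL4 chimeras were incubated with compound 24 h; DMSO defined baseline.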

[9] = biological target: Bile acid receptor (Homo sapiens) (UniProt Q96RI1); assay: ATG_FXR_TRANS: Attagene TRANS-FACTORIAL HepG2 Assay for Farnesoid X Receptor (FXR) (AID 2282979); details: HepG2 Attagene TRANS FXR-GAL4 reporter transcription;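 also: hits raise reporter mRNA above DMSO so AC50 marks FXR activation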
Procedure, shortened: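 HepG2 cells were transiently transfected with GAL4-UAS reporters driven by chimeric NR-Gal4 proteins and dosed for 24 h. Reporter mRNA was quantified by RT-PCR, fluorescent labelling, HpaI digestion and capillary electrophoresis, with gain of signal scored versus DMSO.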

[10] = biological target: Oxysterols receptor LXR-alpha (Homo sapiens) (UniProt Q13133); assay: ATG_LXRa_TRANS: Attagene TRANS-FACTORIAL HepG2 Assay for human Liver X Receptor alpha (LXRa) (AID 2282980); details: HepG2 Attagene TRANS reporter, LXRa transactivation
Chain of Oxysterols receptor LXR-alpha (Homo sapiens) (Q13133 whole entry, looked up, the tested form may be a part): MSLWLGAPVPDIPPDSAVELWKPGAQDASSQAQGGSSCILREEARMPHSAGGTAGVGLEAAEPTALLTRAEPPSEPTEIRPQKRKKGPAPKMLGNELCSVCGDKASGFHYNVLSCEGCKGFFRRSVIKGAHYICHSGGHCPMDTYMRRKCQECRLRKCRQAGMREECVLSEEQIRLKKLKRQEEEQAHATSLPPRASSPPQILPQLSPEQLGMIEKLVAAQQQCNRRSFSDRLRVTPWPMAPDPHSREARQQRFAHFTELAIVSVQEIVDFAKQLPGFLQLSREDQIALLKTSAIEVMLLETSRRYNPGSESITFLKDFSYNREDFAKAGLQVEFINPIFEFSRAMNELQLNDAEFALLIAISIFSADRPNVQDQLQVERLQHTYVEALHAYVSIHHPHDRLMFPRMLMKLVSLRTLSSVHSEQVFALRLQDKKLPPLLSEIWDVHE
Procedure, shortened: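 HepG2 cells transiently transfected with GAL4-UAS reporter units for chimeric NR-Gal4 proteins, exposed to chemicals for 24 h. Reporter mRNA quantified by RT-PCR and capillary electrophoresis; gain of signal fitted relative to DMSO.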

[11] = biological target: Hepatocyte nuclear factor 4-alpha (Homo sapiens) (UniProt P41235); assay: ATG_HNF4a_TRANS: Attagene TRANS-FACTORIAL HepG2 Assay for human Hepatocyte Nuclear Factor 4 alpha (HNF4a) (AID 2282982); details: HepG2 HNF4a transactivation reporter, mRNA readout
Chain of Hepatocyte nuclear factor 4-alpha (Homo sapiens) (P41235 whole entry, looked up): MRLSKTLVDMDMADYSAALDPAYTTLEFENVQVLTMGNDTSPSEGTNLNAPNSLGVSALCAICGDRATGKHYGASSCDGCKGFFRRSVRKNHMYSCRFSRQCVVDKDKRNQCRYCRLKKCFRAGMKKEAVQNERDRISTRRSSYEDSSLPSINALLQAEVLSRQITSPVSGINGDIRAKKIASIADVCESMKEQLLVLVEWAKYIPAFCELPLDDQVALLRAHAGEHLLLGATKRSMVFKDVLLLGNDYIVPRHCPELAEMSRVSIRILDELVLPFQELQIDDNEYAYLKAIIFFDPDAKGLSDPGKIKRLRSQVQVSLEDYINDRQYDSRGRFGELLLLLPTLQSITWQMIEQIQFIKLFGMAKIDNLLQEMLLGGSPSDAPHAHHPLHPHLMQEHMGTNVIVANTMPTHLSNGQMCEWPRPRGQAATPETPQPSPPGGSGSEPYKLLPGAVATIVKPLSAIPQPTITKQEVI
Procedure, shortened: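 Multiplexed reporter assay: transfected HepG2, 24 h exposure, total RNA → oligo(dT) RT → PCR → 6-FAM extension → HpaI digest → CE fluorescence. DMSO = negative control.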

[12] = ATG_M_06_TRANS: Attagene TRANS-FACTORIAL HepG2 Assay for M06 Transcription Factor (Internal Marker) (AID 2282983); details: HepG2 Attagene TRANS M06 internal marker reporter
Procedure, shortened: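 mRNA levels of a reporter transcript, quantified as FAM fluorescence on capillary electrophoresis, served as readout. HepG2 cells expressing exogenous GAL4-chimera reporter constructs were exposed for 24 h. Gain of signal over DMSO was evaluated.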

[13] = ATG_M_32_TRANS: Attagene TRANS-FACTORIAL HepG2 Assay for M32 Transcription Factor (Internal Marker) (AID 2282984); details: HepG2 Attagene TRANS M32 internal marker reporter
Procedure, shortened: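 Cell-based TRANS-format assay in HepG2: exogenous chimeric GAL4 reporter units transiently expressed, compounds applied 24 h. Reporter mRNA detected by RT-PCR plus capillary electrophoresis; this readout is an internal background marker.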

[14] = biological target: Transcriptional activator Myb (Homo sapiens) (UniProt P10242); assay: ATG_Myb_CIS: Attagene CIS-FACTORIAL HepG2 Assay for human Myeloblastosis (Myb) Proto-Oncogene Transcription Factor (AID 2282986; active = hit-call score of the fitted dose curve at least 0.9, where 1 is the maximum; inactive = score below 0.9); details: HepG2 Attagene CIS-FACTORIAL Myb reporter transcription; actives raise or lower the signal
Chain of Transcriptional activator Myb (Homo sapiens) (P10242 whole entry, looked up): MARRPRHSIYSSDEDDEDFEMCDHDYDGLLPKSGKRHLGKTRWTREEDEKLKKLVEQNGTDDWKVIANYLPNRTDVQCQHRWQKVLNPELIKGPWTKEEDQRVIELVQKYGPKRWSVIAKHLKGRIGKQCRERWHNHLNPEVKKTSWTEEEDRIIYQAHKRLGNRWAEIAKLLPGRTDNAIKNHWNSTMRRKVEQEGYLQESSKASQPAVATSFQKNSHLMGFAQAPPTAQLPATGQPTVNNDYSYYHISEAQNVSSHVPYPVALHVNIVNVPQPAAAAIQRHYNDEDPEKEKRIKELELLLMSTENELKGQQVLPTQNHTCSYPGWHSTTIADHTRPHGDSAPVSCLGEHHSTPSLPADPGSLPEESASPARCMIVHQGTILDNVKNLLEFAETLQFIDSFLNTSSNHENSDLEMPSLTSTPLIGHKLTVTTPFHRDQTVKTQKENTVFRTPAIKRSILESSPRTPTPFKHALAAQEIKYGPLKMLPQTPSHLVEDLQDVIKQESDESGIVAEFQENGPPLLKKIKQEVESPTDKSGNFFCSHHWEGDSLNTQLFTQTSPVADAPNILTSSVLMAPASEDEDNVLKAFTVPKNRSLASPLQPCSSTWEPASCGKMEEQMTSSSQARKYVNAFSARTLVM
Procedure, shortened: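 Transiently transfected HepG2 cells, treated 24 h. Reporter mRNA quantified by RT-PCR/capillary electrophoresis; bidirectional fit relative to DMSO.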

[15] = biological target: Estrogen-related receptor gamma (Homo sapiens) (UniProt P62508); assay: ATG_ERRg_TRANS: Attagene TRANS-FACTORIAL HepG2 Assay for human Estrogen-Related Receptor gamma (ERRg) (AID 2282977); details: HepG2 Attagene TRANS reporter, ERRg transactivation;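 also: hits increase reporter signal over DMSO so potencies reflect activators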
Chain of Estrogen-related receptor gamma (Homo sapiens) (P62508 whole entry, looked up, the tested form may be a part): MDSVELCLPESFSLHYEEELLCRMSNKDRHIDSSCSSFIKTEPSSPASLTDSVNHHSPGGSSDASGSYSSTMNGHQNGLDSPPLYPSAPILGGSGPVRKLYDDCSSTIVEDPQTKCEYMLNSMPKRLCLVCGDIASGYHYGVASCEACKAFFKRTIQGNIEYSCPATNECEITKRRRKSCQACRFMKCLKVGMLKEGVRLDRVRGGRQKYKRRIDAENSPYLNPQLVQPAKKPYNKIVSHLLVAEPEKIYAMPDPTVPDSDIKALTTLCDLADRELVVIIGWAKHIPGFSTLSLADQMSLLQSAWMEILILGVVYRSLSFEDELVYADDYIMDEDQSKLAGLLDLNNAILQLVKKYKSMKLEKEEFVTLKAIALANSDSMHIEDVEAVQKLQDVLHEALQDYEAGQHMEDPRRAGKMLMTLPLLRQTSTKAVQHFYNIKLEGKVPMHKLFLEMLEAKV
Procedure, shortened: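 Exogenous NR-Gal4 chimera activity was assessed in HepG2 cells bearing transfected GAL4-UAS reporters. After 24 h dosing, total RNA underwent RT-PCR, fluorescent primer extension and HpaI digestion before capillary electrophoresis, with gain of signal scored against DMSO.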

[16] = biological target: Oxysterols receptor LXR-beta (Homo sapiens) (UniProt P55055); assay: ATG_LXRb_TRANS: Attagene TRANS-FACTORIAL HepG2 Assay for human Liver X Receptor beta (LXRb) (AID 2282981); details: HepG2 Attagene TRANS GAL4-LXRb reporter, mRNA
Chain of Oxysterols receptor LXR-beta (Homo sapiens) (P55055 whole entry, looked up, the tested form may be a part): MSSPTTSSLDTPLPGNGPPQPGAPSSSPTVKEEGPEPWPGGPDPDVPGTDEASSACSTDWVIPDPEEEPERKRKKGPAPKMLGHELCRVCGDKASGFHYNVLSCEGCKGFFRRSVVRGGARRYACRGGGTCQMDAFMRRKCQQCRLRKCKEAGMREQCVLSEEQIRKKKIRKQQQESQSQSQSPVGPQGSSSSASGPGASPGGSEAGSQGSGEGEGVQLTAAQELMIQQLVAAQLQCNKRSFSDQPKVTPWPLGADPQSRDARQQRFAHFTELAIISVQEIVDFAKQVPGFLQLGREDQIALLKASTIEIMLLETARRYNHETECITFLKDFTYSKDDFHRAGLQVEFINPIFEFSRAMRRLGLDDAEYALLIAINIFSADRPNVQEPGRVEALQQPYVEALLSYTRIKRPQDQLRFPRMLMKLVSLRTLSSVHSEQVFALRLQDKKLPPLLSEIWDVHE
Procedure, shortened: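 After 24 h of chemical treatment, transfected HepG2 cells yield total RNA; reporter cDNA is PCR-amplified, FAM-labelled, HpaI-cut and run on capillary electrophoresis. Signal reflects chimeric LXRb-Gal4 activity on GAL4-UAS reporters.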

[17] = biological target: Nuclear receptor subfamily 4 group A member 2 (Homo sapiens) (UniProt P43354); assay: ATG_NURR1_TRANS: Attagene TRANS-FACTORIAL HepG2 Assay for human Nuclear Receptor Related Protein 1 (NURR1) (AID 2282985); details: HepG2 Attagene TRANS reporter, mRNA readout
Procedure, shortened: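 Measures transcriptional activation by an exogenous NR-Gal4 chimera in transfected HepG2 liver cells. After 24 h, reporter RNA is reverse-transcribed, amplified and resolved by capillary electrophoresis; DMSO defines baseline.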

[18] = ATG_TGFb_CIS: Attagene CIS-FACTORIAL HepG2 Assay for human Transforming Growth Factor (TGF) (AID 2282967; active = hit-call score of the fitted dose curve at least 0.9, where 1 is the maximum; inactive = score below 0.9); details: HepG2 Attagene CIS TGFb reporter, mRNA transcription; actives raise or lower the signal
Procedure, shortened: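 Liver HepG2 line, cis-factorial reporter panel, 24 h dosing. Quantitation: RT-PCR products labeled with 6-FAM, cut with HpaI, resolved by capillary electrophoresis; DMSO-referenced bidirectional analysis.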

[19] = biological target: Steroid hormone receptor ERR1 (Homo sapiens) (UniProt P11474); assay: ATG_ERRa_TRANS: Attagene TRANS-FACTORIAL HepG2 Assay for human Estrogen-Related Receptor alpha (ERRa) (AID 2282971); details: HepG2 Attagene TRANS reporter, ERRa transactivation
Chain of Steroid hormone receptor ERR1 (Homo sapiens) (P11474 whole entry, looked up, the tested form may be a part): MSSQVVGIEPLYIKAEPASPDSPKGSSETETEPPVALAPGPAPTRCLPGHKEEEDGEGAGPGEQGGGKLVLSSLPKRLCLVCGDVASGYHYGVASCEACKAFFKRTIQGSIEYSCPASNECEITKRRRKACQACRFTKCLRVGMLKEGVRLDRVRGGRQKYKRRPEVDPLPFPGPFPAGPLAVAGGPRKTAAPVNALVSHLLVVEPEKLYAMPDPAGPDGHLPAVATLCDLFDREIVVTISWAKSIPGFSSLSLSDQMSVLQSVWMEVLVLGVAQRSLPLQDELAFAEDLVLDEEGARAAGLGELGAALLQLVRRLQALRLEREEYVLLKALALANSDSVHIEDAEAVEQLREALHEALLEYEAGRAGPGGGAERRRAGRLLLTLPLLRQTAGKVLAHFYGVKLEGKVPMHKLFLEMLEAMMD
Procedure, shortened: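 HepG2 cells transiently transfected with GAL4-UAS reporter units and chimeric NR-Gal4 constructs; after 24 hour compound incubation, reporter mRNA quantified by RT-PCR, fluorescent labelling and capillary electrophoresis, gain of signal versus DMSO.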

[20] = biological target: Nuclear receptor subfamily 1 group I member 3 (Homo sapiens) (UniProt Q14994); assay: ATG_CAR_TRANS: Attagene TRANS-FACTORIAL HepG2 Assay for human Constitutive Androstane Receptor (CAR) (AID 2282969); details: HepG2 Attagene TRANS-FACTORIAL CAR reporter;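 also: activators raise reporter mRNA above DMSO so AC50 marks induction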
Chain of Nuclear receptor subfamily 1 group I member 3 (Homo sapiens) (Q14994 whole entry, looked up, the tested form may be a part): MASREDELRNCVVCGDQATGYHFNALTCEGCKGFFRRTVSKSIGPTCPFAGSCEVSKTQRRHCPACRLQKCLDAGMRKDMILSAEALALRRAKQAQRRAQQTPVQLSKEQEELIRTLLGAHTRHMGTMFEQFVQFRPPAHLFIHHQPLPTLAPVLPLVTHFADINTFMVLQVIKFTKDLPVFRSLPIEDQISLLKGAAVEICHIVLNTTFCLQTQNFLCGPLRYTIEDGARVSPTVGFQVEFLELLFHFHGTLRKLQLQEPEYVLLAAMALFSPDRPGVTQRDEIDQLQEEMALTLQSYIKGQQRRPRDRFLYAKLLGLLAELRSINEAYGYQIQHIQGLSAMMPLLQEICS
Procedure, shortened: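 Signal is reporter mRNA induction relative to DMSO, measured 24 h after dosing by RT-PCR with fluorescent primer extension and capillary electrophoresis. Human HepG2 liver cells carried transiently transfected chimeric NR-Gal4/GAL4-UAS reporter constructs.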

Measured: AC50

CCC(C)(CCCC(C)C)OC(C)=O (centres undefined)
not listed: [15] | [16] | [17] | [18] | [19] | [20]
inactive: all other assays above

COc1ccc2[nH]cc(CCNC(C)=O)c2c1
not listed: [4] | [6] | [9] | [18] | [19] | [20]
inactive: all other assays above

COC(=O)c1ccc(C(=O)OC)cc1
inactive: [1] | [2] | [3] | [5] | [6] | [10] | [11] | [12] | [13] | [17] | [14]

C=C(C)CCCC(C)CCO (centres undefined)
not listed: [2] | [3] | [8] | [9] | [11] | [15] | [19] | [20]
inactive: all other assays above

CCCc1ccc(O)cc1
active: [4] 12 µM
inactive: [1] | [18] | [3] | [5] | [6] | [8] | [9] | [16] | [17] | [14]

C=CCOCC(O)CO (centres undefined)
inactive: [1] | [18] | [3] | [5] | [9] | [10] | [11] | [12]
active: [14] 152 µM

Nc1ccc(O)c(N)c1
not listed: [2] | [4] | [8] | [9] | [11] | [12] | [20]
inactive: all other assays above

COc1ccc(C(C)=O)cc1
inactive: [1] | [18] | [3] | [20] | [4] | [5] | [16] | [17] | [14]

NC(N)=S
inactive: [1] | [18] | [3] | [5] | [8] | [10] | [11] | [12] | [13] | [14]

CCCCCCCCCCCCOC(C)=O
inactive: [1] | [18] | [3] | [4] | [5] | [6] | [12] | [13] | [17] | [14]

CCCCOCCOCCOCCO
not listed: [2] | [7] | [8] | [9] | [12] | [20]
inactive: all other assays above

CC(=O)OCC=C(C)CCC=C(C)CCC=C(C)C
inactive: [18] | [3] | [19] | [10] | [16] | [12] | [17] | [14]
active: [1] 148 µM | [4] 9.02 µM | [5] 151 µM

CCCCCCCC1CCCC1=O (centres undefined)
inactive: [1] | [18] | [4] | [5] | [12] | [17] | [14]

O=Cc1ccccc1O
inactive: [1] | [18] | [3] | [5] | [6] | [10] | [16] | [11] | [13] | [17] | [14]

CCCCCCCCCCCCS
inactive: [1] | [18] | [4] | [5] | [7] | [14]
active: [3] 42.5 µM | [6] 5.01 µM

CCCCCCCCCCCCOCCOS(=O)(=O)O
inactive: [1] | [18] | [3] | [19] | [5] | [16] | [12] | [13] | [17] | [14]

CCC=C(C)C=O
active: [18] 0.643 µM
not listed: [2] | [4] | [6] | [10] | [15]
inactive: all other assays above

CC(C)OB(OC(C)C)OC(C)C
not listed: [2] | [4] | [10] | [12] | [19]
inactive: all other assays above
